Compound activity deposited in PubChem BioAssay by National Center for Advancing Translational Sciences (NCATS).
Pf Dd2 growth = inhibitors of Plasmodium falciparum Dd2 growth. P. falciparum Dd2 growth, SYBR Green, 72 h. AID 1347417. Potency, µM (highest dose often 28.9 µM), for the others: at the highest dose activity, negative = inhibition, usual class: inhibitors. hit rate 4.3% among 120,000; active = well fitted inhibition curve with a large enough effect;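 note: plate controls were DMSO vehicle for no effect and reference drug for full effect; nearly all actives have a fitted effect of over 65% in size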
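Readout: SYBR Green fluorescence, 485 nm excitation, 535 nm emission, after ~16 h lysis at 37C. Before that, Dd2-infected red cells (2.5% hematocrit) grew 72 h with compound, 29 uM top final concentration.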
* marks the source's active call; other numbers are inactive results; i = inactive; [ ] = dose if it differs, or a comment. This excerpt belongs to a sample that is enriched for hits. Potency is the fitted concentration of half-maximal effect.

SMILES	Pf Dd2 growth
CCC(=O)Nc1ccccc1-c1nc2ccccc2n(C(CC)C(=O)Nc2cccc(Cl)c2)c1=O (stereo not given)	i
CC(=O)Nc1ccc(OCC(=O)NCc2ccccc2F)nc1	14%
CCn1c(CN2CCOCC2)nc2cc(NC(=O)c3cc(OC)c(OC)c(OC)c3)ccc21	-16%
Cc1cc(=O)cc(C(=O)N2CCC(O)(CN3CCOCC3)C(C)(C)C2)o1 (stereo not given)	-18%
Cc1ccc(C(=O)Nc2ccc3c(N4CCOCC4)ncnc3c2)cc1	-11%
CNC(=O)[C@H]1C[C@H](Oc2ccccc2)CN1C(=O)Cc1ccccc1F	12%
CCOc1ccc(N(CC)C(=O)c2nn(-c3ccc(OC)cc3)c(=O)c3c2c2ccccc2n3C)cc1	4µM*
COc1ccc(CN2C(=O)[C@@H]3C[C@@H](O)CN3C3(CN(Cc4cccc(OC)c4)C3)C2=O)cc1	i
CC(=O)c1cc(C(=O)N2C[C@@H](CN3CCCN(C)CC3)[C@@H](CO)C2)cs1	-13%
Cc1nc2c(c(-c3ccc(O)cc3)n1)CN(C(=O)c1ccccc1Cl)CC2	-8%
CCOc1ccc(Cn2c(CNS(=O)(=O)c3cccc(Cl)c3)nc3cccnc32)cc1	-8%
O=C1CO[C@H]2CN(Cc3ccncc3)C[C@H]2N1Cc1ccc(F)cc1	-5%[44.1 µM]
CC(=O)Nc1ccc2c(c1)S(=O)(=O)N=C(CC(C)C)N2CC(C)C	4µM*
COc1ccc(N2CCN(C(=O)CSCc3ccc(C)cc3)CC2)cc1	-15%
COc1cccc(NC(=O)Cn2cc(C(=O)c3ccc(F)cc3)c(=O)c3cc(OC)ccc32)c1	-8%
O=C(C1CCCC1)N1CC2(CCN(Cc3ccc(Cl)cc3)C2)Cc2ccccc21 (stereo not given)	14µM*
Cc1cnc(C2CCNC2)n1Cc1ccccc1 (stereo not given)	6%
CCO[C@H]1CN(C(=O)c2ccccc2Cc2ccc(C)c(F)c2)C[C@@H]1O	-12%
CCn1cc(S(=O)(=O)N2CCCCC2c2noc(COCCOC)n2)cn1 (stereo not given)	11%
CCOc1cccc(CN2CCCC(COc3ccccc3C(=O)NC(C)C)C2)c1 (stereo not given)	-10%
Cc1noc(CN2CCc3nc(-c4ccc(F)cc4F)[nH]c3C2)n1	-7%
O=C(NC[C@H]1COCc2nc3cc(F)ccc3n21)c1ccc(Cl)cc1	-8%[44.1 µM]
CC(CNC(=O)c1ccc(CSc2nc3ccncc3n2Cc2ccc(F)cc2)cc1)c1ccccc1 (stereo not given)	4.5µM*
O=C1CCC(C(=O)N2CCCn3ccnc3C2c2ccccc2)=NN1 (stereo not given)	17%
Oc1ccc(CCC2CCCCN2Cc2nc(Cc3cccc(F)c3)no2)cc1 (stereo not given)	5µM*
SMILES	Pf Dd2 growth
COC[C@@H]1CN(C(=O)COc2cccc(C)c2)C[C@H]1c1ccccn1	-1%
COc1cccc(CC2(CO)CCCNC2)c1 (stereo not given)	-26%
COc1ccc(NC(=O)N2CCCCC2c2nc(-c3cnccn3)n[nH]2)cc1 (stereo not given)	-11%
COc1ccc(S(=O)(=O)NC(C)(C)CO)cc1-c1nnc2c3ccccc3c(C)nn12	i
CN(Cc1ccc(F)cc1)C(=O)c1ccccc1	-12%[44.1 µM]
O=C(NCc1ccsc1)C1CN(c2cccc(Cl)c2)C(=O)N1 (stereo not given)	2%[44.1 µM]
Cc1cc(C)n(CCC(=O)NCC2CCN(c3cc(-c4ccccc4)[nH]n3)CC2)n1	11µM*
Clc1ccccc1C1(c2ccnc(NCc3ccccc3)n2)CCNCC1	4.5µM*
Cc1nccn1CCCC(=O)N1CCC2(CC1)CNC(C(=O)O)C2 (stereo not given)	2%
Cc1ccc(NC(=O)CCCn2nc(C)c3c(C)n(-c4ccccc4)nc3c2=O)cc1Cl	14%
COc1ccc(C2(C(=O)N3CCC([C@H]4[C@@H](OC)C(=O)N4C(C)C)CC3)CC2)cc1	-9%
COc1cccc(NC(=O)Nc2cccc(-c3cn4cccnc4n3)c2)c1	i
Cc1ccc(NC(=O)Cn2cccc2-c2nc(-c3ccc(F)cc3)no2)cc1F	-3%
CC(C)NC(=O)NC[C@H]1O[C@@H](CO)[C@@H](O)[C@H]1N1CCN(C)CC1	-9%[44.1 µM]
O=C(Nc1cccc(C(F)(F)F)c1)N1CCC(n2cnnc2C2CC2)C1 (stereo not given)	48%
COc1cc(C)c(-c2nc(Cn3cncn3)c(C)o2)cc1C	4%
CC1=C(C(=O)Nc2ccc(C)cc2C)C(c2cc(Br)ccc2F)n2ncc(C(=O)Nc3ccc(C)cc3)c2N1 (stereo not given)	0.89µM*
COc1ccc(-c2cn3c(n2)CO[C@@H](CNS(=O)(=O)c2ccc(C)cc2)C3)cc1	13µM*
O=C(CCC[C@@H]1[C@H]2CCCN3CCC[C@@H](CN1C(=O)C1(c4ccccc4)CC1)[C@@H]23)NCC1CC1	13µM*
CCn1nccc1C(=O)N1C[C@@H]2CCCN3CCC[C@@H]([C@H]23)[C@H]1CCCC(=O)NCC1CC1	-19%
CO[C@H]1C(=O)N(C2CCN(C(=O)C3CCCC3)CC2)[C@H]1c1ccncc1	13%
CCc1nc2c(c(-c3ccc(Cl)cc3)n1)CCN(C(=O)c1ccccc1OC)CC2	i
CC(C)c1ccc(NC(=O)C2CCN(C(=O)c3ncn4c3COC(c3ccc(F)cc3)C4)CC2)cc1 (stereo not given)	-16%
Cc1ccc(S(=O)(=O)N2CCn3c(nn(CC4CC4)c3=O)C2)c(C)c1	-17%
Cc1ccccc1OCCSc1nc2ccc(NC(=O)c3cccs3)cc2s1	1.1µM*
SMILES	Pf Dd2 growth
COc1ccc(-c2nc3n(n2)C(c2cccc(C)c2)C(C(N)=O)=C(C)N3)cc1OC (stereo not given)	-10%
O=C(CN1C(=O)NC(c2ccc(Cl)cc2)C2=C1COC2=O)Nc1ccc2c(c1)OCCO2 (stereo not given)	-14%
CCn1ccc(C(=O)NCC2Cn3cccc3CN2Cc2ccccc2)n1 (stereo not given)	14µM*
O=C(NCc1cccs1)c1nc(-c2ccc(F)cc2)c2ccccn12	-22%
Cc1ncc2n1C(=O)N(C1CCN(C(=O)NC3CCCC3)CC1)C2	20%[44.1 µM]
COc1cccc(CN2CCc3c(cc(C(=O)N4CCOCC4)n3C)C2)c1	-16%
CC(=O)N1CCN([C@H]2[C@@H]3OC[C@@H](O3)[C@@H](NCc3ccco3)[C@@H]2O)CC1	-9%[44.1 µM]
O=C1COc2ccc(OCc3ccccc3)nc2CN1Cc1ccccc1F	-24%[44.1 µM]
COc1ccc2[nH]c(C[C@@H]3C[C@@H](C(C)C)[C@H](CNC4CCN(C(C)=O)CC4)C=C3C)nc2n1	i
CNC(=O)N1C[C@@H](CN(C)C)[C@H](NC(=O)c2ccccc2OC(F)(F)F)C1	i
COCc1c(C(=O)N[C@H](c2ccc(OC)nc2)C2CC(O)C2)noc1C (stereo not given in full)	1%
COc1cc(NC(=O)c2cc(C)nc3c2c(C)nn3-c2ccccc2Cl)cc(OC)c1	-28%
Cc1[nH]cnc1-c1nccn1Cc1nnnn1-c1ccccc1	27%
c1ccc(CC2=NOC3(CCN(CC4CCCCC4)CC3)C2)cc1	3.5µM*
